The record followed here is PubChem BioAssay AID1030 (National Center for Advancing Translational Sciences (NCATS), 2008).

SMILES strings stand for the structures. Screen size: about 220,000 compounds; about 16,000 (7.3%) were called active. About 25% were inconclusive and are not listed. For the sample, actives were picked, then their nearest neighbours and some compounds at random. Unmarked numbers belong to inactive results. The call rests on the fitted dose curve; in most records, active means well fitted inhibition curve with a large enough effect (not every such curve was filed as active); inconclusive means small, poorly fitted or top-dose-only effect, or another doubt; inactive means no such curve, though single readings can be large or run the other way.
Potency means the concentration at half of the fitted maximal effect.

This assay deals with Aldehyde dehydrogenase 1A1 (Homo sapiens) (UniProt P00352). As to the kind of experiment: qHTS Assay for Inhibitors of Aldehyde Dehydrogenase 1 (ALDH1A1).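 On activity, negative = inhibition: plate controls were no enzyme wells and a reference inhibitor.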 To be noted: Purified ALDH1A1, NADH fluorescence, propionaldehyde substrate; series mostly up to 75.3 µM; activity, negative = inhibition: at the top concentration. Background: qHTS replaces the single test concentration by a dilution series.
Sequence of Aldehyde dehydrogenase 1A1 (Homo sapiens) (P00352 whole entry, looked up): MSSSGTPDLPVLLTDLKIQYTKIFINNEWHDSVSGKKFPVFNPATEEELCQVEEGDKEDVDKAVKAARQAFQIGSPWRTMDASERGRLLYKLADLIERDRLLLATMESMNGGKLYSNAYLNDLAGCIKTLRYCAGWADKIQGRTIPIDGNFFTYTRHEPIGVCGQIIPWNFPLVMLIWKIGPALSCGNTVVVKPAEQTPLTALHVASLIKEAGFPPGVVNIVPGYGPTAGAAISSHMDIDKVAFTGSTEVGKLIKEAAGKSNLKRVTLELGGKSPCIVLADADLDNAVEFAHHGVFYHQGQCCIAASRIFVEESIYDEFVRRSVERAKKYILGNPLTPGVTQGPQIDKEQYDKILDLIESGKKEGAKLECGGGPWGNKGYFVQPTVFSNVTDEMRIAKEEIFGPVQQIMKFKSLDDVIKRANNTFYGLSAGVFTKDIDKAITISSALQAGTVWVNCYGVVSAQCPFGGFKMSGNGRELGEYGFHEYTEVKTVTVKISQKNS
As for `OC[C@H]1O[C@@H](n2cnc3c(NC4CCCC4)ncnc32)[C@H](O)[C@H]1O`, the “activity, negative = inhibition” value was -8.77%. As to `Cc1cc(C)n(-c2ccc(C(=O)O)cc2[N+](=O)[O-])n1`, the “activity, negative = inhibition” value was -4.66%. On the same count and under the same terms, then `CC(C)(C)c1cc(NC(=O)NN2CCOCC2)nn1-c1c(Cl)cc(Cl)cc1Cl`, with -0.397%. For the compound `COc1cc(COCC(O)CN2CCN(Cc3ccc4c(c3)OCO4)CC2)cc(OC)c1OC` (stereo not drawn), the “activity, negative = inhibition” value was -0.814%. Still for that read-out and setting: then `CCn1cc(C(=O)NCc2ccc3c(c2)OCO3)c2cc(OC)c(OC)cc2c1=O`, with -10.8%; and `CC1(C)O[C@@H]2C[C@@H]3[C@H]4C[C@@H](F)C5=CC(=O)C=C[C@]5(C)[C@@]4(F)[C@@H](O)C[C@]3(C)[C@]2(C(=O)CO)O1`, with 12.1%; and `CCn1c(CNS(=O)(=O)c2ccc(Cl)cc2)n[nH]c1=S`, with -6.02%. Regarding `CCOC(=O)n1c(SCC(=O)N(CC)CC)nc2ccccc21`, the “activity, negative = inhibition” value is -7.08%.

In the case of `Cc1cc(-c2n[nH]c(=S)n2/N=C/C(Br)=C/c2ccccc2)n[nH]1`, the Potency is 17.8 µM (active).

`O=C(NNS(=O)(=O)c1ccc(F)cc1)c1cnccn1`: the “activity, negative = inhibition” value is 2.86%. Turning to `CCn1c(-c2ccncc2)n[nH]c1=S`, the “activity, negative = inhibition” value was 1.16%. As for `COc1ccc(CNc2c(CO)cnc3c2cnn3C)cc1`, the “activity, negative = inhibition” value was -13.3%.

As to `CCOC(=O)C1CCCN(C(=O)COc2ccc(N(C)S(=O)(=O)c3ccc(C)cc3)cc2)C1` (stereo not drawn), the “activity, negative = inhibition” value was -3.05%. Same read-out and setting: then `COc1cccc(NC(=O)c2nn(-c3ccc(OC)cc3OC)c(=O)c3ccccc23)c1`, with 2.87%.

As for `O=C(/C=C/Sc1ncn[nH]1)c1ccc(Cl)cc1`, the Potency was 8.91 µM (active). As to `COC(=O)CNC(=O)c1ccc2c(c1)S(=O)(=O)c1ccccc1C2=O`, the Potency was 11.2 µM (active). For the compound `Cn1cccc1/C=C1\SC(=O)N(CC(=O)Nc2ccc(F)cc2)C1=O`, the “activity, negative = inhibition” value is 6.89%.

Consider `CCCCNCc1ccc(SC)cc1`, for which the “activity, negative = inhibition” value is -1.19%. Still for that read-out and setting: then `O=C(O)c1cccc(S(=O)(=O)NCCO)c1`, with -6.88% [at 13.5 µM]; and `CCN(CC(=O)NCc1cccs1)S(=O)(=O)c1ccc(NC(C)=O)cc1`, with -4.69%. For `Cc1cc(C)nc(N/N=C/c2c(C)oc3ccccc23)n1`, the “activity, negative = inhibition” value was 1.58%. With `O=C(CN1CCOCC1)Nc1ccccc1`, the “activity, negative = inhibition” value was -3.75%.

On to `O=C(COC(=O)Cc1ccc(F)cc1)Nc1cc(S(=O)(=O)N2CCOCC2)ccc1N1CCCC1`, for which the “activity, negative = inhibition” value was 8.34%. With `Clc1cccc(N=C2NN=C(c3ccc4c(c3)OCCO4)CS2)c1`, the Potency was 28.2 µM (active). On to `CCOc1ccc(CCN2C(=O)c3cccnc3C2=O)cc1OCC`, for which the “activity, negative = inhibition” value is 4.81%. The same measure, in the same setting: as for `COc1ccccc1N1CCN(Cc2ccc(OC)c3ccccc23)CC1`, the figure is -4.71%; as for `O=C(Nc1nc(-c2ccc(-c3ccccc3)cc2)cs1)c1cnccn1`, 3.48%.

As for `COc1ccc(-c2nc3c(c4c2C[C@H](c2ccccc2)OC4)CN(C(=O)c2ccco2)CC3)c(C)c1`, the Potency is 1.78 µM (active).

Turning to `O=C(COc1ccc2c(C(F)(F)F)cc(=O)oc2c1)Nc1ccc2c(c1)OCCO2`, the “activity, negative = inhibition” value was -0.303%.

Turning to `COCCn1c(CN(Cc2ccccc2)Cc2ccccc2)nc2c1c(=O)n(C)c(=O)n2C`, the “activity, negative = inhibition” value is -31.3%.

In the case of `O=[N+]([O-])c1ccccc1SNc1ccccn1`, the Potency is 20 µM (active). With `COC(=O)C1=C(C)N(C)C(=S)NC1c1ccccc1` (stereo not drawn), the “activity, negative = inhibition” value was 7.15%. On the same count and under the same terms, then `S=c1[nH]ccn1-c1ccc(Cl)cc1`, with -9.08%; and `O=C(Nc1cccc(C(=O)N2CCCC2)c1)c1ccccc1`, with 5.92%. Regarding `O=[N+]([O-])c1ccc(N/N=C/c2ccccc2)cc1`, the Potency is 14.1 µM (active).

For the compound `CCN1CCN(CCCCOc2ccccc2F)CC1`, the “activity, negative = inhibition” value is -7.76%.

With `Cc1ccc(NC(=S)N2CCCC(c3ccccc3)=N2)cc1`, the “activity, negative = inhibition” value is 0.55%. Turning to `O=C(NNS(=O)(=O)c1ccc(Cl)cc1)C1CCN(Cc2ccccc2)CC1`, the Potency was 22.4 µM (active). As for `CCOC(=O)Cn1nnnc1C`, the “activity, negative = inhibition” value was 2.51%.

Turning to `O=CN1CCN(C2CC(=O)N(c3ccc4c(c3)OCO4)C2=O)CC1` (stereo not drawn), the Potency is 12.6 µM (active). For `Cc1c(NC(=S)Nc2ccccc2)c(=O)n(-c2ccccc2)n1C`, the “activity, negative = inhibition” value was -0.293%. As to `CC(C)n1c(=O)[nH]c2cc(C(=O)Nc3ccccc3)ccc21`, the “activity, negative = inhibition” value was 6.98%. The same measure, in the same setting: then `COc1ccc2nc(Nc3nc(-c4ccncc4)cs3)sc2c1`, with 2.5%; and `C(=N/N1CCN(c2ccccc2)CC1)/c1cccs1`, with 4.36%. Still for that read-out and setting: then `CC(=O)Nc1cccc(-c2cnc3ccccc3n2)c1`, with 3.58%; and `O=[N+]([O-])c1ccc2oc(-c3cccc(O)c3)nc2c1`, with 3.55%.

Take `COc1ccc(-c2nc(-c3ccccc3)oc2Nc2ccc3ccccc3c2)cc1`: the “activity, negative = inhibition” value is -9.62%. For the compound `C=CCn1c(-c2ccccc2OCC)n[nH]c1=S`, the “activity, negative = inhibition” value was -15%. On the same count and under the same terms, then `CC(/C=N/NC(=O)c1ccncc1)=C\c1ccco1`, with -12.5%. For `CC(Sc1nnnn1C)C(=O)NC(=O)NC1CCCCC1` (stereo not drawn), the “activity, negative = inhibition” value was -4.37%. In the case of `CN(Cc1nc2ccc(F)cc2[nH]1)Cc1nc(CC2CC2)no1`, the “activity, negative = inhibition” value is -1.51%. Still for that read-out and setting: as for `O=S(=O)(Nc1ncccn1)c1ccc(NS(=O)(=O)c2cccc(Cl)c2Cl)cc1`, the figure is -1.37%. As for `CCN(CC(=O)Nc1ccc(Cl)c(S(=O)(=O)N(C)C)c1)Cc1nc2ccccc2c(=O)[nH]1`, the Potency was 25.1 µM (active).
